According to PubChem BioAssay (NCI):
Compounds without any hit were thinned out: in the full panel of roughly 79,000, 15% have a hit. Unmarked numbers belong to inactive results. Calls of active or inactive are those of the source. Rule as the data show it: active = growth inhibition above about 70%; inactive = the rest.

Experiments:
[1] = NCI Yeast Anticancer Drug Screen. Data for the rad50 strain (AID 155);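 also: 0% = growth of vehicle-only cultures of the same strain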; conditions: S. cerevisiae rad50 strain growth inhibition, hits give high values
How it was run: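 Growth of the mutant yeast was measured after compound exposure and referenced to vehicle-treated cultures.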

[2] = NCI Yeast Anticancer Drug Screen. Data for the mec2-1 strain (AID 157); conditions: S. cerevisiae mec2-1 strain, hits give high values
How it was run: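 Readout is yeast growth inhibition, normalised to vehicle-treated controls, in the mec2-1 strain exposed to compound.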

[3] = NCI Yeast Anticancer Drug Screen. Data for the sgs1 mgt1 strain (AID 161);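 also: 0% = growth of cultures given vehicle only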; conditions: S. cerevisiae sgs1 mgt1 strain, hits give high values
How it was run: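 Percent growth inhibition was derived by comparing compound-exposed mutant yeast with vehicle-exposed cultures. The strain carries alterations in DNA damage repair.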

[4] = NCI Yeast Anticancer Drug Screen. Data for the cln2 rad14 strain (AID 165);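 also: 0% = growth equal to vehicle treated cultures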; conditions: S. cerevisiae cln2 rad14 strain, hits give high values
How it was run: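 Relative to vehicle controls, growth inhibition of compound-treated cln2 rad14 yeast was recorded.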

[5] = NCI Yeast Anticancer Drug Screen. Data for the bub3 strain (AID 167); conditions: S. cerevisiae bub3 mutant strain, hits give high values
How it was run: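 Whole-cell yeast assay. The mutant strain was incubated with compounds, and growth inhibition was determined by comparison with vehicle-treated cells.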

[6] = NCI Yeast Anticancer Drug Screen. Data for the mlh1 rad18 strain (AID 175); conditions: S. cerevisiae mlh1 rad18 strain growth inhibition, hits give high values
How it was run: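 Test agents were incubated with a yeast strain of defined genotype (DNA damage repair defect). Inhibition of growth was derived by comparison with vehicle-exposed cultures.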

[7] = at 5.0 µM (retest, dose inferred, filed as 0.5)
[8] = at 50.0 µM (retest, dose inferred, filed as 5.0)

Compound	growth inhibition [1, 7]	growth inhibition [1, 8]	growth inhibition ([1]; at 50.0 µM)	growth inhibition [2, 7]	growth inhibition [2, 8]	growth inhibition ([2]; at 50.0 µM)	growth inhibition [3, 7]	growth inhibition [3, 8]	growth inhibition ([3]; at 50.0 µM)	growth inhibition [4, 7]	growth inhibition [4, 8]	growth inhibition ([4]; at 50.0 µM)	growth inhibition [5, 7]	growth inhibition [5, 8]	growth inhibition ([5]; at 50.0 µM)	growth inhibition [6, 7]	growth inhibition [6, 8]	growth inhibition ([6]; at 50.0 µM)
CCCCCCOC(=O)Nc1ccc(S(=O)(=O)N2CCCCC2)cc1	-7%	47%	35.5%	-9%	56%	28.1%	7%	66%	50.5%	-87%	44%	7.35%	-10%	41%	73.8% (active)	-1%	46%	52.5%
Cc1ccc(Nc2nc3nc[nH]c3c(=O)[nH]2)cc1CO	2%	13%	-4.35%	10%	2%	-12.4%	-12%	14%	-0.6%	-2%	-4%	0%	2%	-4%	-8.75%	15%	7%	4.8%
O=C(O)C1C(Br)(c2ccccc2)C1(Br)c1ccccc1 (stereo not given)	47%	90% (active)	90.7% (active)	-1%	30%	17.7%	9%	70% (active)	69%	25%	93% (active)	83.8% (active)	-3%	10%	7.05%	-8%	55%	59.9%
CC(C)CCSc1ncnc2nc[nH]c12	1%	6%	48.1%	-5%	3%	53.5%	-1%	1%	63%	-4%	9%	29.8%	-2%	8%	73.5% (active)	-1%	6%	33.8%
O=C(/C=C/c1ccccc1)c1ccc(NCc2nc3ccccc3[nH]2)cc1	-28%	74% (active)	70.7% (active)	-62%	61%	77% (active)	-23%	82% (active)	84% (active)	-20%	80% (active)	84.8% (active)	-8%	85% (active)	76.7% (active)	-35%	80% (active)	68.8%
